Screens from PubChem.
Sampled rows, rich in hits. Any-hit rate of the full collection: about 15%.
Pf growth 48h = Primary qHTS for delayed death inhibitors of the malarial parasite plastid, 48 hour incubation; P. falciparum luciferase growth in erythrocytes, 48 h; Potency, µM (highest dose often 28.7 µM), for the others: top-dose activity change, negative = inhibition, actives largely listed as inhibitors; 5.9% of 310,000 active; note: potency is the fitted concentration of half-maximal effect; % is set by controls: 0 for no effect and ±100 for the full control effect
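Here the parasites carry a stable luciferase gene and grow inside erythrocytes in Albumax-based RPMI medium with compound for one erythrocytic cycle. Activity is scored as loss of luminescent signal.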
SARS PLpro yeast = qHTS of Yeast-based Assay for SARS-CoV PLP | S. cerevisiae expressing SARS-CoV PLpro, growth rescue | Potency, µM (titrated, usually from 32.9 µM), for inactives: top-dose activity, positive = growth rescue, usual class: activators | 0.19% of 330,000 active | AID 485353, 2010; calls by dose curve; note: potency is the fitted concentration of half-maximal effect; 0% is about no effect; nearly all actives have a fitted effect of over 55% in size
Sm TGR inh = qHTS Assay for the Inhibitors of Schistosoma Mansoni Peroxiredoxins | Schistosoma mansoni thioredoxin glutathione reductase (TGR), Q962Y6 | purified TGR, DTNB reduction, TNB absorbance 405 nm | Potency, µM (titrated, usually from 114 µM), inactives show at the highest dose activity change, negative = inhibition, hits mostly inhibitors | 3% of 360,000 active; note: potency is the fitted concentration of half-maximal effect; % is set by controls: 0 for no effect and ±100 for the full control effect; nearly all actives have a fitted effect of over 60% in size
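TGR 20 nM + NADPH 100 uM (dispensed conc.), cpd preinc 15 min RT; start with NADPH (500 uM addition) then DTNB (15 mM addition). Kinetic TNB absorbance, 405 nm filter. Four-parameter Hill fit across titration.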
HCMV inh = qHTS Assay for inhibitors of the human cytomegalovirus (HCMV) | HFF cells, HCMV-luciferase reporter, 72 h; active compounds read low | activity change, negative = inhibition, % at 57.5 µM | 4.5% of 410,000 active; in the data active = activity change below about -60%; inconclusive = no clear call, values can overlap the other calls; inactive = above about -39%; note: % is set by controls: 0 for no effect and ±100 for the full control effect
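After 16 h attachment at 37C, HFF cells received test compound and HCMV-luciferase (1 PFU/cell); reporter luminescence read 72 h later, data normalized against buffer-only and known inhibitor Salinomycin.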
Pf growth 96h = Primary qHTS for delayed death inhibitors of the malarial parasite plastid, 96 hour incubation; P. falciparum luciferase reporter growth, 96 h; Potency, µM (top dose mostly 28.7 µM), for inactives: top-dose activity change, negative = inhibition, usual class: inhibitors; 6.9% of 320,000 active; AID 504834, 2011; note: potency is the fitted concentration of half-maximal effect; % is set by controls: 0 for no effect and ±100 for the full control effect
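Delayed-death screen, second-generation endpoint: infected erythrocytes, 2% hematocrit, 0.05% parasitemia final; 96 hours at 37 C, 5% CO2; luciferase detection reagent; luminescence decrease equals reduced growth.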
HCV inh = qHTS Assay for Inhibitors of Hepatitis C Virus (HCV). Huh7.5.1 HCVcc-Cre infection, luciferase reporter, 44 h. Potency, µM (doses to about 41.8 µM), for the others: at the top dose activity change, negative = inhibition, hits mostly inhibitors. 3.4% of 340,000 active; note: potency is the fitted concentration of half-maximal effect; % is set by controls: 0 for no effect and ±100 for the full control effect
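Reporter virus HCVcc-Cre (~0.5 moi) infects cells exposed to compound; seeding density 1,000 cells/well with 4 h settling beforehand. Luminescence, 15 sec read, taken 44 h post-infection following a 15 min RT substrate incubation.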
An asterisk follows results filed as active; ? = inconclusive; · = not tested or not shown; ! = not active in a repeat. Unless noted, calls come from the whole dose curve; as a rule, active = well fitted curve in the direction sought with a large enough effect; inconclusive = small, poorly fitted or top-dose-only effect, or another doubt; inactive = no such curve, though single readings can be large; an effect the other way counts as inactive or inconclusive.

SMILES	Pf growth 48h	SARS PLpro yeast	Sm TGR inh	HCMV inh	Pf growth 96h	HCV inh
COc1ccc(NC(=O)C(=O)c2cc(C)n(-c3ccc(C)cc3)c2C)cc1Cl	·	·	-6.3%	?	·	·
COc1ccc(C(C(=O)NC2CCCCC2)N(C(=O)Cc2c[nH]c3ccccc23)c2ccc(NC(C)=O)cc2)cc1OC (centres undefined)	10.4µM*	-0.9%	-12.3%	57.9	9.28µM*	3.1%
CCC(Sc1nc2ccsc2c(=O)n1Cc1ccc(C(=O)O)cc1)C(=O)Nc1ccc(C)c(Cl)c1 (centres undefined)	?	0.0%	-5.8%	-26.4	?	-9.5%
Oc1ccccc1CN1CCCC(N2CCc3ccccc3C2)C1 (centres undefined)	9.28µM*	6.4%	-0.4%	73.3	5.22µM*	-21.0%
COCCNCC(=O)Nc1ccc(C)c(S(=O)(=O)N2CCCCC2)c1	-2.5%	2.6%	6.2%	-5.4	-2.7%	3.7%
COc1cccc(-c2nc3ccccc3s2)c1O	165.0%	-0.8%	·	91.9	9.3%	?
Cc1ccc(S(=O)(=O)N(C)C[C@@H]2OCc3cnnn3CCCC(=O)N([C@H](C)CO)C[C@@H]2C)cc1	·	·	·	12.4	·	·
CCCc1nnc(NC(=O)CCC(=O)N2CCN(Cc3ccc(OC)c(F)c3)CC2)s1	-29.8%	-10.6%	-1.7%	-76.2*	-9.4%	?
O[C@@H](c1cc(C(F)(F)F)nc2c(C(F)(F)F)cccc12)[C@H]1CCCCN1	0.0329µM*	-6.2%	0.2%	24.1	0.0147µM*	8.91µM*
COc1ccc(OC)c(C2=Nn3c(nnc3-c3ccco3)SC2)c1	·	-2.9%	-32.6%	50.8	-4.8%	?
O=C(CCN1CCN(Cc2ccccc2)CC1)NNC(=O)Nc1cccc([N+](=O)[O-])c1	9.8%	2.4%	-0.4%	?	13.1µM*	-10.5%
CCOC(=O)C1/C(=N\O)CC(C)(O)C(C(=O)OCC)C1c1ccc(N(C)C)cc1 (centres undefined)	·	-3.2%	35.5µM*	-1.3	?	-10.7%
COc1ccc(CNC(=O)CC2C[C@H](C(=O)N3CCOCC3)[C@@]3(CCC4CCCC4)c4[nH]c5ccccc5c4CCN3C2=O)cc1OC (some centres undefined)	·	?	·	-31.5	·	7.94µM*
O=C1Nc2cc(Br)ccc2C1(O)c1ccccc1O (centres undefined)	?	-0.2%	5.7%	?	?	-6.0%
Cc1ccc(NC(=O)CCNS(=O)(=O)c2ccc3c(c2)oc(=O)n3C)c(C)c1	?	6.1%	-31.6%	-10.1	11.7µM*	17.5%
CCn1c(SCC(=O)N2CCOCC2)nnc1-c1cccs1	-3.3%	10.5%	-0.5%	-10.3	11.7µM*	11.9%
CC(C)Oc1ccc(S(=O)(=O)N2CCOCC2)cc1NC(=O)C1=NN(c2ccccc2)C(=O)CC1	3.7µM*	3.6%	-1.6%	-4.7	1.65µM*	?
O=C(NC1CCCCC1)C(c1ccc(C(F)(F)F)cc1)n1c(=O)c(-c2ccccc2)nc2ccccc21 (centres undefined)	·	·	·	-24.7	·	·
CCCN1CCC(=O)N([C@H](CSc2ccc(Br)cc2)Cc2ccccc2)CC1	?	-0.1%	-27.5%	-17.2	1.85µM*	-11.3%
O=C(NNc1nc2ccccc2s1)c1ccccc1F	7.5%	5.9%	-24.9%	-67.1*	-26.0%	9.9%
CC(C)(C)c1cc(/C=N/NC(=O)Cc2nc3ccccc3[nH]2)cc(C(C)(C)C)c1O	·	7.7%	?	-78.6*	?	-6.8%
CCCCC(=O)N(C)c1c(C)nc2ccc(C(=O)N(C)CCN(C)C)cn12	·	·	·	1.6	·	·
CCCCN(C(=O)C(C)Oc1ccc(Br)cc1)c1c(N)n(Cc2ccccc2)c(=O)[nH]c1=O (centres undefined)	?	8.4%	89.1µM*	-5.5	?	?
CCOc1ccc(-c2nc(CSCC(=O)N3CCN(c4cccc(C(F)(F)F)c4)CC3)c(C)o2)cc1	·	·	-3.2%	?	·	·
Cc1nc(/N=C(\N)NC(=O)N2c3ccccc3Sc3ccccc32)nc2ccccc12	?	-43.8%	-1.0%	-21.9	?	?
SMILES	Pf growth 48h	SARS PLpro yeast	Sm TGR inh	HCMV inh	Pf growth 96h	HCV inh
CN1CCN(c2ccccc2NC(=O)c2cc3ccccc3o2)CC1	?	-1.9%	-22.5%	108.1	4.65µM*	-16.5%
COC(=O)c1ccc(NC(=O)CSc2nc3ccc(N4C(=O)C5C6C=CC(C6)C5C4=O)cc3s2)cc1 (centres undefined)	?	28.5%	-2.4%	-64.5*	9.28µM*	11.2µM*
CCOC(=O)C1Nc2ccc(OC(F)(F)F)cc2C2C=CCC12 (centres undefined)	·	·	·	-20.0	·	-14.3%
CC(C)Oc1ccc(S(=O)(=O)N2CCOCC2)cc1NC(=O)c1ccc(N2CCCC2=O)cc1	4.15µM*	-0.5%	2.3%	-24.0	1.31µM*	-24.3%
COC(=O)c1cc(OC)c(OC)cc1NC(=O)c1cc(C(C)(C)C)oc1C	2.94µM*	-0.7%	6.3%	?	?	5.7%
S=C(Nc1ccc(Br)cc1Cl)N1CCCC1	-2.9%	-2.8%	4.6%	65.7	2.08µM*	23.7%
COc1ccc(-c2nc3ccc(N4CCCC4)cc3c(=O)[nH]2)cc1OC	-2.7%	-5.2%	5.8%	-2.2	4.9%	10µM*
COc1cccc(NC(=S)N/N=C2/CCCCc3ccccc32)c1	?	-36.0%	0.4%	10.9	?	?
COc1ccc(/C=C/C(=O)Nc2ccc(-c3nnc4n3CCCCC4)cc2)c(OC)c1	-10.9%	-1.4%	-9.6%	-74.1*	-20.2%	?
CCn1c(SCC(=O)Nc2ccc(F)cc2)nnc1C1CC1	40.4%	4.8%	-13.5%	14.2	?	12.5%
CCCN1CCN(C(=O)c2ccc(F)c(S(=O)(=O)N3CCOCC3)c2)CC1	-19.2%	5.3%	0.5%	-4.4	6.2%	-9.3%
CCOC(=O)C(C)Sc1nnc2ccc3ccccc3n12 (centres undefined)	·	·	-3.5%	-86.0*	·	·
CC(C)CN1CCC(=O)N([C@H](CO)Cc2ccccc2)CC1	35.1%	7.7%	2.0%	5.4	39.1%	28.8%
CCOc1ccc(C2C(C(=O)c3ccco3)=C(O)C(=O)N2CCN2CCOCC2)cc1OCC (centres undefined)	11.9%	11.0%	?	14.7	30.9%	3.2%
CCOC(=O)c1cnc2ccc(OC)cc2c1Nc1ccc(OCc2ccccc2Cl)cc1	·	·	-7.5%	-30.4	·	·
NCc1cc2c3c(c1)CCCN3CCC2	-6.0%	-0.7%	?	-0.1	7.38µM*	6.2%
Cc1ccc(Cn2c(CN(C)Cc3ccccc3)nc3c2c(=O)n(C)c(=O)n3C)cc1	?	-6.1%	0.0%	76.3	·	?
O=C(CNC(=O)c1ccc(Cl)cc1)NCCCn1ccnc1	10.4µM*	-0.2%	-0.2%	3.3	?	19.7%
